High-throughput results: PubChem BioAssay, The Scripps Research Institute Molecular Screening Center
This is a sample that favours compounds with a hit; in the whole collection about 4.1% have one here.
DAX1 inh-1: DAX1 (NR0B1) inhibition, primary screen; inhibition, % at 6.8 µM; HEK293T StAR-luciferase reporter, SF-1/DAX-1 repression relief; AID 652010; 370,000 tested, 1.1% active;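 active means inhibition above the mean over all tested compounds plus 3 SD, cut at about 3.6% in these data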;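 further: 0% = DAX-1 cells with DMSO and 100% = cells lacking DAX-1 with DMSO; higher inhibition means more luminescence from relief of DAX-1 repression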
hgDAF12 agonist: agonists of H. glycines DAF-12 nuclear receptor | HEK293 GAL4-hgDAF12 UAS-luciferase reporter, agonist luminescence; normalized to butyrate control | activation, % at 6.8 µM | 370,000 tested, 1.8% active | AID 687014;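 active means activation above a cutoff set at the mean of all screened compounds plus 3 SD, cut at about 10% in these data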;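 further: 0% = DMSO wells and 100% = sodium butyrate wells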
DAX1 inh-2: inhibitors of human orphan nuclear receptor DAX1 (NR0B1) | P51843 | HEK293 Gal4-DAX1 luciferase reporter, luminescence | inhibition, % at 6.75 µM | 340,000 tested, 0.99% active | AID 504766;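 active means inhibition above the mean over all tested compounds plus 3 SD, cut at about 4.2% in these data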;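 further: 0% = DAX1-transfected cells with DMSO and 100% = empty-vector control cells with DMSO; inhibition shows as a rise in luminescence from relieved DAX1 repression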
Target sequence (P51843 207-470 limits assumed): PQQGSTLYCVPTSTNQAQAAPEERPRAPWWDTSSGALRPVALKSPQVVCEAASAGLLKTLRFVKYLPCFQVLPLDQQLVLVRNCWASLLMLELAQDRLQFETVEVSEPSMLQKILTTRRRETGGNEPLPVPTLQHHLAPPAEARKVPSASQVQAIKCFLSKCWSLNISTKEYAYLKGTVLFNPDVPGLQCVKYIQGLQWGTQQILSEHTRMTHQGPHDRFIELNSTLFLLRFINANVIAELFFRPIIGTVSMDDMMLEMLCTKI
hcDAF12 agonist: activates DAF-12 receptor from parasite H. contortus. HEK293 hcDAF-12 lit1-tk-luc reporter, luminescence; 0% DMSO, 100% Δ7-dafachronic acid. activation, % at 6.8 µM. AID 652067. 370,000 tested, 1.4% active;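 active means activation above the mean of all tested compounds plus 3 SD, cut at about 5.5% in these data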;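 further: 100% = response to 3 µM Δ7-dafachronic acid high control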
ssDAF-12 act: activates DAF-12 receptor from parasite S. stercoralis | 370,000 tested, 1% active | HEK293 ssDAF-12/GRIP1 lit1-tk-luc reporter, luminescence; % of 3 µM dafachronic acid response | AID 652126 | activation, % at 6.8 µM;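 active means activation above the mean over all tested compounds plus 3 SD, cut at about 0.9% in these data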;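 further: 0% = DMSO-only wells and 100% = 3 µM delta7-dafachronic acid wells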
Active calls of the source: *; · = no result shown; ! = not confirmed by another sample.

SMILES	DAX1 inh-1	hgDAF12 agonist	DAX1 inh-2	hcDAF12 agonist	ssDAF-12 act
O=C(CCCCC(=O)Nc1c(I)cc(I)c(C(=O)O)c1I)Nc1c(I)cc(I)c(C(=O)O)c1I	0	-2	-1	0	1.9*
NNc1ncnc2sc3c(c12)CCC3	1	12*	6.3*	4	1
Cc1ccc(NCCC(=O)c2cccs2)cc1Cl	1	12*	1	4	0
Cc1ccc(-c2cc(N)n(-c3ccccc3)n2)cc1	2	11*	1	3	0
O=C(N/N=C/c1cccnc1)c1cccc(F)c1	1	2	4.9*	2	-1
Cc1ccc2oc(C(=O)N(C)Cc3ccon3)c(C)c2c1	2	10	3	6.5*	0
CCSc1nnc2nc3[nH]c4c(C)cccc4c3nn12	2	6	·	4	1.5*
CC(C)(C)OC(=O)N1CCC(N[C@@H](Cc2c[nH]c3ccccc23)C(=O)NCCc2c[nH]c3ccccc23)(C(=O)NC2CCCCC2)CC1	·	0	·	4	-1
COc1cccc(NC(=O)CSc2nc3c([nH]c4ccccc43)c(=O)n2C)c1	0	5	-1	6.4*	0
Cc1nn(-c2ccccc2)c(N)c1N=Nc1ccccc1	1	10	1	4	0
Cc1ccc(NC(=O)N2CCCc3ccccc32)cc1	3	3	1	2	-1
CCCCNC(=O)c1nc(-c2cccs2)oc1-c1ccc(Cl)cc1	-1	3	·	-1	0.9*
COc1cccc(OCC(C)CN2CCC(C(O)(c3ccccc3)c3ccccc3)CC2)c1 (centres undefined)	-1	1	·	1	0
C(/C=C\c1ccco1)=NN1CCN(Cc2cccc3ccccc23)CC1	0	-4	·	0	-2
Cc1cc(NC(=O)COC(=O)C2COc3ccccc3O2)no1 (centres undefined)	-1	0	-1	-1	-2
COc1ccccc1C(=O)CSc1nnc(-c2ccncc2)n1-c1ccc(Cl)cc1	-1	0	·	0	-1
COc1ccc(C2Nc3ccc4ccccc4c3-c3c2c(=O)oc2ccccc32)cc1 (centres undefined)	0	1	0	4	1.4*
COC(=O)c1ccc2nc(C3CCCCC3)c(Cc3ccccc3C(F)(F)F)n2c1	3.6*	2	·	2	0
Cc1ccccc1OCC1CNC(=O)O1 (centres undefined)	-1	-2	0	0	-1
COc1ccc(NC(=O)c2c(C)nn(-c3ccccc3)c2Cl)cc1	0	2	5.1*	1	-1
COc1ccccc1NC(=S)NNC(=O)c1nn(C)c(C)c1Cl	0	6	2	2	-1
COc1cccc(C2c3[nH]c4ccccc4c3C[C@H]3C(=O)N(C4CC4)CC(=O)N23)c1 (some centres undefined)	0	-2	0	1	0
COC(=O)C1=C(C)N(C)C(=NCc2ccc(C(F)(F)F)cc2)NC1c1ccc(F)cc1 (centres undefined)	-1	0	·	2	-1
Brc1cccc(CN2CCN(c3ncc(Cc4ccccc4)cn3)CC2)n1	-3	-2	·	-2	-1
CS(=O)(=O)Nc1ccc(C(=O)NCCc2ccccc2)cc1	1	11*	2	3	0
SMILES	DAX1 inh-1	hgDAF12 agonist	DAX1 inh-2	hcDAF12 agonist	ssDAF-12 act
COc1cc(NC2c3ccccc3C(=O)N2c2cc(C)ccn2)cc(OC)c1OC (centres undefined)	0	-4	1	-2	-1
O=C(CCC(=O)OCCOc1ccccc1)OCCOc1ccccc1	1	-3	·	-1	-1
COc1ccc(Cl)cc1NC(=O)c1cc(-c2ccccc2)on1	0	1	3	5	-1
COc1cccc(/C=C/C(=O)c2ccc3c(c2)OCCO3)c1OC	0	10*	0	0	-1
Cc1ccc(C(=O)/C=C2\NCCNC2=O)cc1	3.8*	13*	2	3	0
CC(=O)c1sc(NC(=O)COc2ccccc2)nc1C	2	10	4.5*	2	0
O=C(COc1ccc(Br)cc1Br)NC(=S)N1CCCc2ccccc21	·	·	0	·	·
Cc1cc(C)cc(N2Cc3ccccc3C2)c1	1	-3	0	0	-1
Cc1ccc(C(=O)Cc2nc3ccccc3[nH]2)cc1	1	6	0	2	0
CC(C)(C)n1ncc2c(=O)n(CC(=O)NCCc3ccccc3)cnc21	1	2	2	-1	-1
CC(C)CN(CC(C)C)C(=O)c1cn(C(C)c2ccccc2)nn1 (centres undefined)	1	-2	·	0	-2
COc1ccc(CNC2CCC23CCC(C)CC3)cc1 (centres undefined)	·	0	·	-1	-1
CCC(C(=O)Nc1nc(C)c(C)s1)c1ccccc1 (centres undefined)	-1	-2	0	-1	-1
CC(=O)Nc1ccc(NC(=O)c2csc([C@H]3C[C@H](O)[C@@H](CO)O3)n2)cc1	0	-1	·	0	-1
CS(=O)(=O)N(Cc1ccc(Cl)cc1)c1ccc(C(=O)NCCSc2ccccn2)cc1	-1	-4	-1	-4	-1
CCCCCC[C@@H](CCCc1ccccc1OC)CN(CCCC)S(C)(=O)=O	0	2	·	-1	-2
Cc1ccccc1NC(=O)NCCN1C(=O)C2C3C=CC(C3)C2C1=O (centres undefined)	0	6	4.7*	-3	-2
C#CCNC(=O)C[C@H]1C(=O)N(CC=C)C2=CCCC[C@@]21C(=O)OCC	-1	-1	·	-2	-1
Cc1ccc(-n2[nH]c(C)c(C=NC34CN5CN(CN(C5)C3)C4)c2=O)cc1C	1	1	2	-1	-1
Cc1n[nH]c(=S)n1/N=C/c1ccc(OCc2ccc(Cl)cc2)cc1	1	13*	3	2	-1
O=C(O)CC1COc2ccccc2N1C(=O)c1ccccc1Cl (centres undefined)	0	-2	0	-2	1.5*
Cc1ccc2c(c1)C(CS(=O)(=O)NCCc1ccccc1)NC2 (centres undefined)	-1	0	·	-2	-1
O=C(NC1CCOc2ccccc21)c1ccccn1 (centres undefined)	0	2	0	5.8*	0
O=C(Nc1ccccc1C(F)(F)F)OCCCN1CCC2(CCC(c3ccccc3)CC2)C1=O (centres undefined)	-3	-2	·	-4	-2
COc1ccccc1C(=O)Nc1ccc(Br)c2cccnc12	0	2	0	-2	-1
